Data: PubChem BioAssay (NCATS)
Results filed as inconclusive are left out. Where a call stands in place of a potency, no number is given. The source made the active and inactive calls. Calls follow the shape of the full dose curve.

What follows are compounds tested against Thyroid hormone receptor beta (Homo sapiens) (UniProt P10828) (assay: qHTS assay for small molecule agonists of thyroid hormone receptor beta signaling (AID 588545)). Conditions: TR-UAS-bla GripTite HEK 293, beta-lactamase ratio, agonist mode, 18 h; series mostly up to 76.7 µM.
Chain of Thyroid hormone receptor beta (Homo sapiens) (P10828 whole entry, looked up): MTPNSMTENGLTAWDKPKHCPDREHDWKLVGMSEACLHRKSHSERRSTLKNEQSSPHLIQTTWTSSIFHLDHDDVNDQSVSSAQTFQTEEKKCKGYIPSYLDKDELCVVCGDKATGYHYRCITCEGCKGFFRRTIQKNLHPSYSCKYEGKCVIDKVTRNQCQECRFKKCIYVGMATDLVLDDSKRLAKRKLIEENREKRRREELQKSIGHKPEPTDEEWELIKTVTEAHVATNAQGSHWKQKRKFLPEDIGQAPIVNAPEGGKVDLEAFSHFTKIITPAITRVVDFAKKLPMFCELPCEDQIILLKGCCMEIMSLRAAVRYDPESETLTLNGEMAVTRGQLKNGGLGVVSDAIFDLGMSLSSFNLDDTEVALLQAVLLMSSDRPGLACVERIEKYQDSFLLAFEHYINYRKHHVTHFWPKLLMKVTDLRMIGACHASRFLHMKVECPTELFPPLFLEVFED
Text: NIH Chemical Genomics Center [NCGC]
U.S. Environmental Protection Agency [EPA]
National Institutes of Environmental Health Sciences [NIEHS]
National Toxicology Program [NTP]
Thyroid hormone receptor (TR) belongs to nuclear hormone receptor superfamily. There are two subtypes for TR: TR-alpha and TR-beta. TR-beta plays a major role in regulating plasma cholesterol levels and it mediates the biological activities of thyroid hormone. Screening environmental chemicals on TR-beta signaling will provide important information for the mechanism of compound action.
NCGC Assay Protocol Summary
Using a beta-lactamase reporter-gene under control of the TR response element, a cell-based assay [GeneBLAzer TR-UAS-bla-GripTite assay developed by Invitrogen] was used to measure TR-beta signaling in agonist mode. TR-UAS-bla-GripTite HEK 293 cells were used with assay medium containing 2% charcoal/dextran FBS, 0.1 mM NEAA and 1 mM sodium pyruvate. The assay was performed in clear bottom black Greiner 1536-well plates. T3 was used as a positive control in the screen. Library compounds were measured for their ability to stimulate the reporter gene activity. Compounds were screened in a titration series in 1536-well format. The fluorescence intensity (405 nm excitation, 460/530 nm emission) was measured using an EnVision plate reader. Data was normalized relative to T3 control (10 nM, 100%), and DMSO only wells (basal, 0%). Concentration-response titration points for each compound were fitted to the Hill equation yielding concentrations of half-maximal stimulation (EC50) and maximal response (efficacy) values.
qHTS protocol for TR-beta beta-lactamase assay in agonist mode
[Step] [Parameter] [Value] [Description]
1. Reagent; 6 uL; 2500 cells/well
2. Incubation; 37 C for 4 hrs
- Dose response; start 3.8 uM, 1:3 dilutions, duplicates in first column
- Two columns of each 10 and 0.4 nM (finals) concentrations.
5. Incubation; 37 C for 18 hrs
6. Detection reagent; 1 uL of CCF4-dye
7. Incubation; RT for 2 hrs
8. Detection; Fluorescence; Envision plate reader

SMILES	Potency
CCCCCCC(O)CCCCCCCCCCC(=O)OC (stereo not given)	inactive
CC(COc1ccc(C(C)(C)C)cc1)OS(=O)OCCCl (stereo not given)	inactive
C=C(C)C(=O)OCC[N+](C)(C)C	inactive
CCCCCCCCCCCO	inactive
CC(C)(C)c1cccc(C(C)(C)C)c1O	inactive
CCCCC(CC)C(=O)OCCOCCOCCOC(=O)C(CC)CCCC (stereo not given)	inactive
CCCCN(CCCC)CCCC	inactive
NCCCCCCCCCCCC(=O)O	inactive
CCCN(CCC)c1c([N+](=O)[O-])cc(C(F)(F)F)c(N)c1[N+](=O)[O-]	inactive
CC1=CC(=O)CC(C)(C)C1	inactive
Cc1ccc(C(=O)c2ccccc2)cc1	inactive
CC(=O)N(CCN(C(C)=O)C(C)=O)C(C)=O	inactive
O=C(O)CCCCCCCCCCC(=O)O	inactive
O=C(O)c1cc2ccccc2cc1O	inactive
CC(C)C(=O)OC(=O)C(C)C	inactive
CN(C)C(=O)Nc1ccccc1	inactive
CCOCCOCCOCCO	inactive
CC(=O)OC(C)(C)C1CC=C(C)CC1 (stereo not given)	inactive
CCCCC/C=C\C/C=C\CCCCCCCC(=O)OC	inactive
C[Si](C)(Cl)[Si](C)(C)Cl	inactive

SMILES	Potency
Cc1c(Cl)cccc1Cl	inactive
C[Si]1(C)O[Si](C)(C)O[Si](C)(C)O[Si](C)(C)O1	inactive
CCCCCCCCCC(=O)OC	inactive
CCNc1nc(N)nc(Cl)n1	inactive
CCCCCCCCCCCCCO	inactive
CCC(=O)OCCc1ccccc1	inactive
C[Si]1(C)O[Si](C)(C)O[Si](C)(C)O1	inactive
C=CCCCCCCCCC=O	inactive
CC(C)C(=O)OCC(C)(C)C(O)C(C)C (stereo not given)	inactive
CCCCCCCCCCCCN	inactive
CCCCCc1ccc(N)cc1	inactive
O=C=NC1CCC(CC2CCC(N=C=O)CC2)CC1 (stereo not given)	inactive
CCCCCCCCCCCCCCC(=O)OC	inactive
CC(C)(C)C(O)/C(=C\c1ccc(Cl)cc1)n1cncn1 (stereo not given)	inactive
CC(C)CCCCCCCCCCCCCCC(=O)O	inactive
C[C@]12CC[C@@H]3c4ccc(O)cc4CC[C@H]3[C@@H]1CC[C@H]2O	inactive
CNc1nc(=O)n(C2CCCCC2)c(=O)n1C	inactive
C/C=C/C=C/CCCCCCCO	inactive
O=S(c1ccc(Cl)cc1)c1cc(Cl)c(Cl)cc1Cl (stereo not given)	inactive
CCC(C)(C)C1CCC(O)CC1 (stereo not given)	inactive
